Measurements taken from ChEMBL document CHEMBL1157539, “Thousands of chemical starting points for antimalarial lead identification” (Nature, 2010).

system: Plasmodium falciparum; test: GSK_TCMDC: Inhibition of Plasmodium falciparum 3D7 in whole red blood cells, using parasite LDH activity as an index of growth. Test compounds present at 2uM; type: functional

Row | SMILES | Inhibition [%]
1 | Cc1cc2nc(-c3ccc(C(=O)NCc4cccc(F)c4)cc3)[nH]c2cc1C | 91
2 | NC1=NC(c2ccccc2)(c2ccccc2)C(=O)N1Cc1ccc(-c2cccnc2)cc1.O=CO | 99
3 | Cc1nc(NCCc2c[nH]cn2)cc(NCc2ccccc2)n1 | 100
4 | COc1ccc(-c2cccc(NC(=O)c3ccc(C#N)cc3)c2)cc1CN1CCN(C)CC1.O=C(O)C(F)(F)F | 93

system: Plasmodium falciparum; test: GSK_TCMDC: Inhibition of Plasmodium falciparum Dd2 in whole red blood cells, using parasite LDH activity as an index of growth. Test compounds present at 2uM; type: functional

Row | SMILES | Inhibition [%]
5 | Cc1cc(NC(=O)NCCN2CCC(NS(=O)(=O)c3ccc(C(F)(F)F)cc3)C2)c2ccccc2n1.O=C(O)C(F)(F)F (centres undefined) | 39
6 | Cc1ccc(-c2nnc(Nc3ccc(C(=O)N4CCCCC4)cc3)c3ccccc23)cc1S(=O)(=O)NCC1CCCO1 (centres undefined) | 99
7 | Fc1ccc2c(NN=Cc3ccccc3F)ccnc2c1 | 99
8 | C=C(C)C1CC=C(CN2CCCC(n3ccc4cc(NC(=O)c5ccco5)ccc43)CC2)CC1 (centres undefined) | 95
9 | O=C(Nc1cccc([N+](=O)[O-])c1)N(Cc1ccc(Cl)c(Cl)c1)C1CCNCC1 | 0
10 | Cl.Cn1c(=O)n(C)c2cc(CNCCNc3ccnc4cc(Cl)ccc34)ccc21 | 96
11 | CCOc1c(OC)ccc2c1CCN(CCN1CCC(CNC(=O)c3ccc(-c4ccc(C#N)cc4)cc3)CC1)C2 | 61
12 | Cc1ccc(-c2nc3ccccc3o2)cc1NCc1cc(Cc2ccccc2)ccc1O | 50
13 | Cl.Oc1c(Cl)cc(-c2ccccc2)cc1CNC1CCCCC1 | 95
14 | COc1cc(OC)cc(-c2nn(-c3ccc([N+](=O)[O-])cc3Cl)c(=S)n2CC2CCCO2)c1 (centres undefined) | 98
15 | COc1cccc(Nc2c(C(N)=O)cnc3ccc(-c4ccccc4)cc23)c1 | 99
16 | Cc1nc2c(=O)sc3ccccc3c2n1Cc1ccccc1 | 26
17 | Cc1nnsc1C(=O)Nc1cccc(-c2cccc(-c3nc4cc(F)ccc4[nH]3)c2)c1 | 45
18 | Cc1ccc(S(=O)(=O)N(CCCN2CCN(C)CC2)Cc2csc(-c3ccc(CNCc4ccccc4)cc3)n2)cc1.O=C(O)C(F)(F)F | 90
19 | O=C(Nc1ccc(CCNCCCc2ccccc2)cc1)Nc1ccc(Cl)c(Cl)c1 | 99
20 | Cl.N=C(N)c1ccc(Nc2nc(Nc3ccc(-c4ccccc4)cc3)ncc2[N+](=O)[O-])cc1 | 35
21 | O=S(=O)(Nc1cccc(CCN2CCC(N3CCCCC3)CC2)c1)c1ccc2c(c1)OCCO2 | 5
22 | CCOC(=O)COc1cccc(CNc2ccc3nc(N)nc(N)c3c2)c1 | 99
23 | O=C(/C=C/c1ccc(Cl)c(Cl)c1)NCCCCCCN1CCN(C(=O)Nc2ccc(Cl)c(C(F)(F)F)c2)CC1 | 43
24 | COc1ccc(NC(=O)[C@H](CC(C)C)Nc2cc(C)nc(NCCc3ccc(F)cc3)n2)cc1.O=C(O)C(F)(F)F | 79

Row | SMILES | Inhibition [%]
25 | Cc1cc(NCCc2ccc(O)cc2)nc(NCC(c2ccccc2)c2ccccc2)n1 | 77
26 | O=C(Nc1cccc(F)c1)NC1CCN(c2ccnc3cc(Cl)ccc23)CC1.O=C(O)C(F)(F)F | 37
27 | CCN(CC)S(=O)(=O)c1ccc(CCOCCCCCNCC(O)c2cc(Cl)c(N)c(Cl)c2)s1.O=C(O)/C=C/C(=O)O (centres undefined) | 80
28 | Oc1ccc2[nH]c(-c3ccc(OC(F)(F)F)cc3)nc2c1CNC1CCCC1 | 97
29 | O=C(Nc1cccc(CN2CCCN(Cc3ccc(F)cc3)CC2)c1)c1ccc(Cl)c(Cl)c1.O=C(O)C(F)(F)F | 17
30 | Cc1csc(-c2ncc(OC[C@@H](N)Cc3ccccc3)cc2-c2ccc3[nH]nc(C)c3c2)c1.O=C(O)C(F)(F)F | 35
31 | CCCc1cc(OC)c(CC2c3cccc(O)c3CCN2C)cc1OC.Cl (centres undefined) | 99
32 | Brc1cc2c(cc1C=NNc1nc(=Nc3ccccc3)[nH]c(=Nc3ccccc3)[nH]1)OCO2 | 32
33 | COC(=O)c1ccc2[nH]cc(C3CCN(CCC4CCN(C(=O)/C=C/c5ccc(Cl)c(Cl)c5)CC4)CC3)c2c1 | 59
34 | Cc1cc(=NN=Cc2ccccc2Cl)c2cc(C(F)(F)F)ccc2[nH]1 | 75
35 | CCc1c(CCNCCCCCCNCCc2ccc(OC)c(OC)c2CC)ccc(OC)c1OC.Cl | 1
36 | O=C(Nc1cccc(-c2cccc(-c3nc4ccccc4[nH]3)c2)c1)Nc1ccc(F)c(F)c1F | 95
37 | CC(=O)Nc1nc(C(=O)Nc2cccc(-c3ccc4c(cnn4CC4CC4)c3)c2)cs1 | 67
38 | Cc1cccc(-c2cccc(CNc3nc(NCCc4ccc(O)cc4)nc(N4CCNCC4)n3)c2)c1.O=C(O)C(F)(F)F | 0
39 | O=C(/C=C/c1ccc(Cl)c(Cl)c1)NCCCCCN1CC[C@H](NC(=O)Nc2ccc(Oc3ccccc3)cc2)C1 | 14
40 | O=C(O)C(F)(F)F.O=S(=O)(NC1CCN(c2ccnc3cc(Cl)ccc23)C1)c1ccc(C(F)(F)F)cc1 (centres undefined) | 98
41 | Cc1cc2nc(-c3ccc(C(=O)NCc4cccc(F)c4)cc3)[nH]c2cc1C | 6
42 | NC1=NC(c2ccccc2)(c2ccccc2)C(=O)N1Cc1ccc(-c2cccnc2)cc1.O=CO | 94
43 | Cc1nc(NCCc2c[nH]cn2)cc(NCc2ccccc2)n1 | 5
44 | COc1ccc(-c2cccc(NC(=O)c3ccc(C#N)cc3)c2)cc1CN1CCN(C)CC1.O=C(O)C(F)(F)F | 2
